{"source": "PubChem BioAssay (EPA / NIEHS)", "note": "The source made the active and inactive calls. How the source made its calls: active means hit-call score of the fitted dose curve at least 0.9, where 1 is the maximum; inactive means score below 0.9.", "data": [{"assay": "CEETOX_H295R_OHPREG: CeeTox H295R High-throughput Steroidogenesis Assay for OH-Pregnenolone (OHPREG) (AID 2283434)", "conditions": "actives raise or lower the signal", "procedure": "CEETOX_H295R is a cell-based, multiplexed-readout assay that uses H295R, a human adrenal gland cell line, with measurements taken at 48 hours after chemical dosing in a 96-well plate.CEETOX_H295R_OHPREG is one of 23 assay component(s) measured or calculated from the CEETOX_H295R assay. It is designed to make measurements of hormone induction, a form of inducible reporter, as detected with […] by HPLC-MS-MS technology.Data from the assay component CEETOX_H295R_OHPREG was analyzed into 1 assay endpoint. This assay endpoint, CEETOX_H295R_OHPREG, was analyzed with bidirectional fitting relative to DMSO as the negative control and baseline of activity. Using a type of inducible reporter, gain or loss-of-signal activity using HPLC-MS-MS was used to understand synthesis of 17alpha-hydroxypregnenolone in H295R cell line at 48hr of chemical exposure. To generalize the intended target to other relatable targets, this assay endpoint is annotated to the steroid hormone intended target family, where the subfamily is progestagens.\nCell culture and media preparation procedures were conducted in accordance with OECD Test No. 456 guidelines, with minor modifications. H295R cells (ATCC CRL-2128) were expanded for 5 passages and frozen in batches in liquid nitrogen. Prior to the steroidogenesis assay, H295R cells were thawed and passed at least 4 times. The maximum passage was 10. Cells were maintained in a 1:1 mixture of DMEM/F12 supplemented with 5ml/L ITS+ Premix (BD Bioscience) and 12.5 ml/L Nu-Serum (BD Bioscience). After seeding cells into 96-well plates at 50-60% confluency, cells were allowed to adhere overnight. Prior to chemical testing, culture medium was replaced with 175 uL medium containing 10 uM forskolin to stimulate steroidogenesis for 48 hours. Following prestimulation, forskolin medium was replaced with medium containing test chemical solubilized in DMSO (ensuring a final concentration of 0.1% DMSO). Test chemicals were incubated for 48 hours, then the medium was removed and split into 2 vials containing approximately 75uL each, and stored at -80 C prior to hormone analysis. For steroid quantification, media samples were shipped to OpAns, LLC (Durham, NC) on dry ice, and samples were thawed to room temperature prior to liquid-liquid extraction. Steroid hormones were extracted from media samples using methyl tertbutyl ether (MTBE). An extra derivatization with dansyl chloride was included for estrogen (estrone and estradiol) detection only. Steroid hormones were separated by HPLC, eluted using a reverse phase C18 gradient with electrospray positive ionization, followed by quantification by tandem mass spectrometry (MS/MS). Data were acquired on a MassHunter Workstation Acquisition version B03.01 (Agilent Technologies, Inc.) and processed using MassHunter Quantitative Analysis for QQQ. Accuracy was determined for each hormone analyte from 3 standards to determine upper and lower limits of quantification (ULOQ and LLOQ, respectively) using a 7-point standard curve. Precision and accuracy of the extraction and quantification methods were calculated as the percent relative standard deviation (%RSD) of the spiked standards and percent spiked standard recovered, respectively. The goal was to achieve 100% accuracy (i.e., recover all spiked-in standard at quantification with minimal loss during run time) and good precision (i.e., have %RSD <15% to ensure reproducibility). Test medium was removed following chemical exposure, and cell viability was evaluated in the same wells by MTT. MTT procedures were as follows: after removal of test medium, 500 uL of 0.5 mg/ml of 3-[4,5-dimethylthiazol-2-y]2,5-diphenyltetrazoliumbromide solution was added to the cells. Following a 4-hour incubation at 37 C and 5% CO2 to allow formazan-crystal formation, the MTT solution was removed and blue formazan salt crystals were solubilized using 500uL anhydrous isopropanol with shaking for 20 minutes. […]", "values": [{"smiles": "Cc1cccc(Nc2cc(Cl)nc(SCC(=O)O)n2)c1C", "AC50": "13.1 µM (active)"}, {"smiles": "COc1ccc(C)cc1N", "outcome": "inactive"}, {"smiles": "Cc1nc(C)nc(N2C[C@@H](C)N(c3ccnc([C@@H](C)O)n3)[C@@H](C)C2)n1", "outcome": "inactive"}, {"smiles": "COC(=O)c1ccc(O)cc1", "outcome": "inactive"}, {"smiles": "CC1(C)CC(N=C=O)CC(C)(CN=C=O)C1", "note": "(stereo unspecified)", "outcome": "inactive"}, {"smiles": "CCOc1ccc2c(c1)C(C)=CC(C)(C)N2", "outcome": "inactive"}, {"smiles": "CC=Cc1ccc(O)c(OC)c1", "AC50": "37.3 µM (active)"}, {"smiles": "Nc1ccccc1N", "outcome": "inactive"}, {"smiles": "Oc1ccc2c(c1)OC[C@@H](N1CCC(O)(c3ccc(F)cc3)CC1)[C@H]2O", "outcome": "inactive"}, {"smiles": "Oc1ccc2ccccc2c1N=Nc1ccccc1", "outcome": "inactive"}, {"smiles": "Cc1cc(NC(=O)C(=O)O)cc(C)c1Oc1ccc(O)c2c1CCC2", "outcome": "inactive"}, {"smiles": "Nc1ccc(S(=O)(=O)c2ccc(N)cc2)cc1", "outcome": "inactive"}, {"smiles": "Nc1ccc2c(c1)C(=O)c1ccccc1C2=O", "outcome": "inactive"}, {"smiles": "Cc1nc(-c2ccc3c(c2)CCN(CCC2CCC(NC(=O)/C=C/c4ccc(F)cc4)CC2)CC3)no1", "note": "(stereo unspecified)", "AC50": "0.0518 µM (active)"}, {"smiles": "Cc1c(C(=O)O)c(O)cc2c1C(=O)c1c(O)c([C@@H]3O[C@H](CO)[C@@H](O)[C@H](O)[C@H]3O)c(O)c(O)c1C2=O", "outcome": "inactive"}, {"smiles": "CN1CCN(Cc2cc(-c3ccc4[nH]c(=O)oc4c3)co2)[C@@H](c2ccc(F)cc2)C1", "outcome": "inactive"}, {"smiles": "C=CCc1ccc(O)c(OC)c1", "outcome": "inactive"}, {"smiles": "NC(=O)Cn1c(=O)cc(CCN2CCN(c3nccc4sccc34)CC2)c2ccc(F)cc21", "AC50": "25 µM (active)"}, {"smiles": "c1cc(-c2ccncc2)ccn1", "outcome": "inactive"}, {"smiles": "COc1ccc(S(=O)(=O)N2C(=O)[C@@](c3ccccc3OC)(N3C[C@H](O)C[C@H]3C(=O)N(C)C)c3cc(Cl)ccc32)c(OC)c1", "outcome": "inactive"}, {"smiles": "COc1ccc2c(c1)c(CC(=O)O)c(C)n2C(=O)c1ccc(Cl)cc1", "outcome": "inactive"}]}]}
